In the supplement of paper PMC10600219:
Structures can show the parent of a compound that is named as a salt. Whole data set: some 2,800 compounds, median “cell viability relative to vehicle” near 0.98, cut for the lowest 2% near 0.45. For the sample, the lowest values were picked, then their nearest neighbours and some compounds at random.

Tested on: NCI-H2228 alectinib-DTP
Experiment: cell viability relative to vehicle (fraction of vehicle); NCI-H2228 is an ALK-positive lung cancer line and DTP means drug-tolerant persister; higher = less growth inhibition
Conditions: 100 nM; treatment time 6 days
How it was run: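 NCI-H2228 parental cells and drug-tolerant persister cells were plated in 384-well plates; the persisters had been generated with 1000 nM of a targeted drug over 13 days. One day later, the 3114-agent TargetMol anti-cancer compound library was added at 100 nM, with DMSO serving as vehicle. ATP was measured 6 days after that using the CellTiter-Glo 3D Cell Viability Assay. Values are cell viability expressed relative to vehicle-treated cells.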

SMILES | cell viability
CNC(=O)[C@H](Cc1ccccc1)NC(=O)[C@H](CC(C)C)[C@H](CSc1cccs1)C(=O)NO [Batimastat] | 1.15
CC(C)C[C@H](NC(=O)[C@H](Cc1ccccc1)NC(=O)c1cnccn1)B(O)O [Bortezomib] | 0.145
CC(C)C[C@H](NC(=O)[C@@H](O)[C@H](N)Cc1ccccc1)C(=O)O [Ubenimex] | 1.05
CC(C)C[C@H](NC(=O)[C@@H](O)[C@H](N)Cc1ccccc1)C(=O)O [Bestatin hydrochloride] | 1.12
CC(C)C[C@H](NC(=O)[C@@H](NC(=O)c1cccc(-c2ccccc2)n1)[C@@H](C)O)B(O)O [Delanzomib] | 0.301
CC(C(=O)Nc1cccc(/N=C/c2c(O)ccc3ccccc23)c1)c1ccccc1 (stereo not drawn) [Salermide] | 0.89
O=C(Nc1ccc(C(O)(C(F)(F)F)C(F)(F)F)cc1)c1ccccc1Cl | 0.929
Cn1cc(-c2cnn3c(N)c(Br)c([C@H]4CCCNC4)nc23)cn1 | 0.907
C/C(=C1/C(=O)Nc2ccc(NC(N)=O)cc21)c1ccc[nH]1 | 1.02
CCN(CC)CCOc1ccc(Nc2nc(-c3ccccc3NC(=O)CCN3CCN(C)CC3)nc3ccccc23)cc1 | 1.16
CSc1cccc(Nc2ncc3cc(-c4c(Cl)cccc4Cl)c(=O)n(C)c3n2)c1 | 0.665
CCN(CC)CCOc1ccc(Nc2ncc3cc(-c4c(Cl)cccc4Cl)c(=O)n(C)c3n2)cc1 | 0.445
N#Cc1cc2cc(CN3CCC(Nc4ncnc5sc(CC(F)(F)F)cc45)CC3)ccc2[nH]1 | 1.04
COc1ccc(-c2nc(-c3cc(C(F)(F)F)cc(C(F)(F)F)c3)n(Cc3ccc(C(N)=O)cc3)c2-c2ccc(OC)cc2)cc1 [Apoptozole] | 0.817
COc1cc2ncnc(Nc3ccc(F)c(Cl)c3)c2cc1OCCCN1CCOCC1 [Gefitinib] | 0.881
COc1c(OCCCN2CCOCC2)ccc2c1N=C(NC(=O)c1cnc(N)nc1)N1CCN=C21 [Copanlisib] | 0.38
COc1cc2c(Oc3ccc(NC(=O)C4(C(=O)Nc5ccc(F)cc5)CC4)cc3F)ccnc2cc1OCCCN1CCOCC1 [Foretinib] | 0.882
Cc1cc(C)c(S(=O)(=O)N(CCc2cccc(Br)c2)Cc2ccc(-c3cccc(S(C)(=O)=O)c3)cc2)c(C)c1 | 1.12
N#C/C(=C/c1ccc(O)c(O)c1)C(=O)N1CCc2ccccc21 [Tyrphostin AG 528] | 1.03
COc1ccc2c3n(c(=NC(=O)c4cccnc4)nc2c1OC)CCN3 | 0.447
COc1ccc(C=C(C#N)c2cccnc2)cc1OC | 0.956
CCc1nc2c(C)cc(N3CCN(CC(=O)N4CC(O)C4)CC3)cn2c1N(C)c1nc(-c2ccc(F)cc2)c(C#N)s1 | 1.02
CNS(=O)(=O)c1ccccc1Nc1nc(Nc2ccc(N3CCN(C)CC3)cc2OC)ncc1Cl [ALK inhibitor 2] | 1
COc1cc(N2CCC(N3CCN(C)CC3)CC2)ccc1Nc1ncc(Cl)c(Nc2ccccc2S(=O)(=O)C(C)C)n1 | 0.942
CN1CCN(Cc2ccc(Nc3ncc(Cl)c(Nc4ccccc4S(=O)(=O)N(C)C)n3)cc2)CC1 | 0.122

SMILES | cell viability
CC/C(=C(/c1ccc(O)cc1)c1ccc(OCCNC)cc1)c1ccccc1 [Endoxifen E-isomer hydrochloride] | 1.12
CN1C(N)=N[C@](C)(c2cc(NC(=O)c3ccc(F)cn3)ccc2F)CS1(=O)=O [Verubecestat] | 0.969
CN1CCc2c(c3ccccc3n2Cc2ccc(C(=O)NO)cc2)C1 [Tubastatin A HCl] | 0.892
Cn1cc(C[C@@H](N)C(=O)O)c2ccccc21 [Indoximod] | 1.14
Cn1cc(CNCC2CCN(c3ncc(C(=O)NO)cn3)CC2)c2ccccc21 [Quisinostat] | 0.358
CC(=O)OCC1=CO[C@@H](OC(=O)CC(C)C)[C@H]2C1=C[C@H](OC(=O)CC(C)(C)OC(C)=O)[C@]21CO1 [Acevaltrate] | 1.13
Cc1cc([N+](=O)[O-])c(NS(=O)(=O)c2cccc(C(=O)O)c2)cc1-c1cccnc1 [Alofanib] | 0.978
O=P(O)(O)O[C@H]1[C@H](OP(=O)(O)O)[C@@H](OP(=O)(O)O)[C@H](OP(=O)(O)O)[C@@H](OP(=O)(O)O)[C@H]1OP(=O)(O)O [Phytic acid] | 1.13
COC(=O)Nc1ccc(-c2nc(N3CCOCC3)c3cnn(C4CCN(C(=O)OC)CC4)c3n2)cc1 | 0.855
CN(C)C1CCN(C(=O)c2ccc(NC(=O)Nc3ccc(-c4nc(N5CCOCC5)nc(N5CCOCC5)n4)cc3)cc2)CC1 [Gedatolisib] | 0.385
CCNC(=O)Nc1ccc(-c2nc(N3CCOC[C@@H]3C)c3c(n2)C(C)(C)S(=O)(=O)C3)cc1 | 0.508
O=C(Nc1ncc([N+](=O)[O-])s1)c1ccccc1O [Tizoxanide] | 0.88
COC(=O)C[C@](O)(CCCC(C)(C)O)C(=O)O[C@@H]1C(OC)=C[C@]23CCCN2CCc2cc4c(cc2[C@H]13)OCO4 [Homoharringtonine] | 0.2
O=C(O)COc1ccc(Br)cc1/C=C1\SC(=S)N(Cc2cccnc2)C1=O [Skp2 Inhibitor C1] | 1.08
CC(C)=CCc1cc2c(cc1O)O[C@H](c1ccc(O)cc1)CC2=O [Bavachin] | 1.01
CC(C)(C)c1cc(NC(=O)Nc2ccc(Oc3ccnc4[nH]c(=O)cnc34)cc2F)n(-c2ccccc2)n1 | 1.12
Nc1ccc(/C=C/C(=O)NCc2cc3cc(-c4ccc(C(=O)N5CCC(F)(F)CC5)cc4)cc(-c4ccc(F)cc4)c3o2)cn1 | 1.25
Nc1cc(F)ccc1NC(=O)c1ccc(CNC(=O)/C=C/c2cccnc2)cc1 [Chidamide] | 0.775
O=C(/C=C/c1cccnc1)NCCCCC1CCN(C(=O)c2ccccc2)CC1 | 0.452
c1ccc(-c2oc3ncnc(NC[C@@H]4CCCO4)c3c2-c2ccccc2)cc1 | 1.06
COC1=CC(=O)c2ccccc2C1=O [2-Methoxynaphthoquinone] | 1.06
COc1ccc(-c2cc3c(C)nc(N)nc3n([C@H]3CC[C@H](OCCO)CC3)c2=O)cn1 | 0.398
CCn1c(=O)c(-c2cc[nH]n2)cc2c(C)nc(N)nc21 [Voxtalisib] | 0.86
COc1cccc(-c2cc(F)ccc2[C@H]2Cc3nc(N)nc(C)c3C(=O)N2)n1 | 0.502
CCCCCCCCCC(=O)CC(O)S(=O)(=O)O (stereo not drawn) [Sodium houttuyfonate] | 1.08

SMILES | cell viability
CC(=O)OC(C)(C)CCC(=O)[C@](C)(O)[C@H]1[C@H](O)C[C@@]2(C)[C@@H]3CC=C4[C@@H](C[C@H](O)[C@@H](O)C4(C)C)[C@]3(C)C(=O)C[C@]12C [Cucurbitacin IIA] | 1.07
Oc1ccc(C(c2c[nH]c3ccccc23)c2c[nH]c3ccccc23)cc1 | 1.08
C[C@@H]1O[C@@H](O[C@@H]2[C@H](O)[C@@H](O)[C@H](O[C@H]3CC[C@@]4(C)C(CC[C@]5(C)C4C=C[C@]46OC[C@@]7(CCC(C)(C)CC74)[C@@H](O)C[C@]65C)C3(C)C)O[C@@H]2CO[C@@H]2O[C@H](CO)[C@@H](O)[C@H](O)[C@H]2O)[C@H](O)[C@H](O)[C@H]1O (stereo partly drawn) [Saikosaponin C] | 0.993
COc1ccc(CC(=O)NC(/N=C(\NC#N)Nc2cccc3ncccc23)C(C)(C)C)cc1OC (stereo not drawn) | 0.985
Cc1ccc(NC(=S)NNc2c([N+](=O)[O-])cc(C(F)(F)F)cc2[N+](=O)[O-])cc1Cl | 0.982
COc1ccc(CCC(=O)O)cc1OC [3,4-Dimethoxyhydrocinnamic acid] | 0.856
N#CN=C(NCCCCCCOc1ccc(Cl)cc1)Nc1ccncc1 | 0.165
N=C(NCCCCCCNC(=N)NC(=N)Nc1ccc(Cl)cc1)NC(=N)Nc1ccc(Cl)cc1 [Chlorhexidine] | 1.17
N=C(NCCCCCCNC(=N)NC(=N)Nc1ccc(Cl)cc1)NC(=N)Nc1ccc(Cl)cc1 [Chlorhexidine hydrochloride] | 1.02
C[C@@H]1CC[C@]2(C(=O)O)CC[C@]3(C)C(=CC[C@@H]4[C@@]5(C)CC[C@H](O)[C@@](C)(CO)[C@@H]5CC[C@]43C)[C@@H]2[C@]1(C)O [Rutundic acid] | 1.02
CCN(CC)CC(O)CNc1ccc(NCC2CO2)c2c1C(=O)c1ccccc1C2=O (stereo not drawn) | 0.831
O=C(NCCCn1ccnc1)c1cc(-c2ccco2)on1 | 1.03
C[C@H](CC(=O)C[C@@H](C)[C@H]1C[C@H](O)[C@@]2(C)C3=C(C(=O)C[C@]12C)[C@@]1(C)CCC(=O)C(C)(C)[C@@H]1C[C@@H]3O)C(=O)O [Ganoderic acid A] | 1.03
CNC(=O)Nc1cc(Oc2cncc(C)c2)c(-c2ccc(OCC(C)(C)O)nc2)cn1 | 0.91
COc1cc2cc(Oc3ccc4ccc(=O)oc4c3)c(=O)oc2cc1O [Daphnoretin] | 1.11
COCC[n+]1c2c(n(Cc3cnccn3)c1C)C(=O)c1ccccc1C2=O | 0.0756
CC(C)(NS(=O)(=O)c1ccc2c(Cl)cnc(N=C(N)N)c2c1)C(=O)O | 1.04
CCC(=O)N1CCOc2c(cc(-c3ccc(OC)c(OC)c3)cc2OC[C@H]2CCCN(C)C2)C1 [I-CBP112 hydrochloride] | 0.963
Cc1cc(N2C[C@@H](C)N[C@@H](C)C2)ncc1-c1ccc(-c2nc3c(ccn3C)c(=O)[nH]2)cc1 | 0.757
CC(C)C[C@H](NC(=O)CNC(=O)c1cc(Cl)ccc1Cl)B(O)O [Ixazomib] | 0.28
CC(C)C[C@H](NC(=O)CNC(=O)c1cc(Cl)ccc1Cl)B1OC(=O)C(CC(=O)O)(CC(=O)O)O1 | 0.342
C[C@H](NC(=O)CNC(=O)c1cccc(Cl)c1)c1ccccc1 | 0.957
CCCC(C)NC(=O)c1ccc(Cl)c(Cl)c1 (stereo not drawn) | 1.07
